# From PubChem BioAssay (Tox21)
# Values joined by “and” are separate entries in the source; they are usually repeats but may differ in a detail not shown here. Equal values may be shown once. Results filed as inconclusive are left out. A call without a number means that no potency is given here. Some compounds were tested as several samples or in several runs, with calls that do not always agree. Active and inactive are the calls of the source. Calls come from the whole dose curve; as a rule, active = well fitted curve in the direction sought with a large enough effect in the repeat runs; inconclusive = weak or mixed curves; inactive = no such curve, though single readings can be large; an effect the other way counts as inactive or inconclusive.
# Experiments:
# [1] = A CellTox Green Cytotoxicity Assay to monitor cytotoxicity in HEK293 cells - 32 hour (AID 1224881); note: nearly all actives have a fitted effect of over 40% in size
# Outline: (§1)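 Nonlytic real-time cytotoxicity: HEK293 + CellTox Green reagent plated, 5 h preincubation, pintool compound addition (23 nL in DMSO), 37 C for 40 h, fluorescence measured at successive time points.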
# [2] = A CellTox Green Cytotoxicity Assay to monitor cytotoxicity in HepG2 cells - 0 hour (AID 1224882); note: nearly all actives have a fitted effect of over 35% in size
# Outline: (§2)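 Read-out is fluorescence of a cyanine dye excluded from live cells that stains DNA of dead HepG2 cells, with signal proportional to cytotoxicity. Plates were read at 0, 8, 16, 24, 32 and 40 h after compound addition.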
# [3] = A CellTox Green Cytotoxicity Assay to monitor cytotoxicity in HepG2 cells - 32 hour (AID 1224883); note: nearly all actives have a fitted effect of over 50% in size
# Outline: as §2
# [4] = A CellTox Green Cytotoxicity Assay to monitor cytotoxicity in HEK293 cells - 8 hour (AID 1224884); note: nearly all actives have a fitted effect of over 35% in size
# Outline: as §1
# [5] = qHTS RealTime-Glo MT Cell Viability Assay in HEK293 cells - 24 hour (AID 1224886); note: nearly all actives have a fitted effect of over 50% in size
# Outline: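 Assay medium contained NanoLuc luciferase plus cell-permeant prosubstrate, added with HEK293 cells at 600 cells/well. After 5 h at 37 C/5% CO2 compounds were added; plates stayed at 37 C for 40 h with serial luminescence reads.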
# [6] = qHTS RealTime-Glo MT Cell Viability Assay in HEK293 cells - 8 hour (AID 1224887); note: nearly all actives have a fitted effect of over 50% in size
# Outline: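 Cells were seeded together with NanoLuc luciferase and a prosubstrate that viable cells reduce to a luciferase substrate. After a 5 h incubation at 37 C/5% CO2, compounds were added and luminescence was measured repeatedly during 40 h of treatment.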
# [7] = A CellTox Green Cytotoxicity Assay to monitor cytotoxicity in HEK293 cells - 16 hour (AID 1224888); note: nearly all actives have a fitted effect of over 35% in size
# Outline: as §1
# [8] = qHTS RealTime-Glo MT Cell Viability Assay in HepG2 cells - 0 hour (AID 1224889); note: nearly all actives have a fitted effect of over 50% in size
# Outline: (§3)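 qHTS, HepG2, 600 cells/well, RealTime-Glo (NanoLuc + prosubstrate) added with cells; 5 h preincubation; DMSO compound addition; 37 C; luminescence at 0/8/16/24/32/40 h.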
# [9] = A CellTox Green Cytotoxicity Assay to monitor cytotoxicity in HepG2 cells - 8 hour (AID 1224890); note: nearly all actives have a fitted effect of over 45% in size
# Outline: as §2
# [10] = qHTS RealTime-Glo MT Cell Viability Assay in HepG2 cells - 16 hour (AID 1224885); note: nearly all actives have a fitted effect of over 50% in size
# Outline: as §3
# Potency is the fitted concentration of half-maximal effect.
SMILES,Potency [1],Potency [2],Potency [3],Potency [4],Potency [5],Potency [6],Potency [7],Potency [8],Potency [9],Potency [10]
CC(O)CN(CC(C)O)CC(C)O (configuration not stated),inactive,inactive,inactive,inactive,inactive,inactive,inactive,inactive,inactive,–
CCOP(=O)(O)OCC (tested in a mixture with another compound),inactive and 24.3 µM (active),inactive,inactive and 38.6 µM (active),inactive and 54.5 µM (active),inactive and 8.64 µM (active),inactive and 54.5 µM (active),–,inactive,inactive and 54.5 µM (active),–
O=[N+]([O-])c1ccc(Nc2ccccc2)cc1,inactive,inactive,inactive,inactive,44 µM (active) and 21.9 µM (active),–,inactive,inactive,inactive,inactive
CCCCC(C#N)(Cn1cncn1)c1ccc(Cl)cc1 (configuration not stated),inactive,inactive,–,inactive,inactive,inactive,inactive,inactive,inactive,inactive
OC(c1ccc(Cl)cc1)(c1cncnc1)c1ccccc1Cl (configuration not stated),25 µM (active) and inactive,inactive,17.7 µM (active) and inactive,inactive,7.04 µM (active),22.3 µM (active),–,inactive,inactive,–
O=C(O)CF,inactive,inactive,inactive and 19.5 µM (active),inactive,inactive,inactive,inactive,inactive,inactive,–
CN(C)c1ccccc1,inactive,inactive,inactive,inactive,inactive,inactive,inactive,inactive,inactive,–
COP(=S)(OC)SCn1nnc2ccccc2c1=O,inactive,inactive,inactive,inactive,–,–,inactive,inactive,inactive,inactive
CN(C)P(=O)(N(C)C)N(C)C,inactive,inactive,inactive,inactive,inactive,inactive,inactive,inactive,inactive,–
CC1=C(C(=O)Nc2ccccc2)SCCO1,inactive,inactive,inactive,inactive,inactive,inactive,inactive,inactive,inactive,–
O=S(=O)(O)C(F)(F)C(F)(F)C(F)(F)C(F)(F)C(F)(F)C(F)(F)C(F)(F)C(F)(F)F,33 µM (active) and inactive and 21.9 µM (active),inactive,18.6 µM (active) and inactive,37 µM (active) and inactive and 11 µM (active),inactive,inactive,–,–,inactive,–
CC1CC(=O)O1 (configuration not stated),inactive,inactive,inactive,inactive,inactive,inactive,inactive,inactive,inactive,–
C[C@]12CCC(=O)C=C1CC[C@@H]1[C@@H]2CC[C@@]2(C)[C@H]1CC[C@]2(C)O,44 µM (active) and inactive,19.7 µM (active) and inactive,22.1 µM (active),44 µM (active) and inactive,19.7 µM (active),inactive,–,14.3 µM (active) and 9.52 µM (active),22.1 µM (active) and inactive,inactive
CC(C)CON=O,inactive,–,inactive,inactive,inactive,inactive,inactive,inactive,inactive,inactive
O=C(O)c1nn(Cc2ccc(Cl)cc2Cl)c2ccccc12,inactive,inactive,inactive and 95.2 nM (active),inactive,inactive,inactive,inactive,inactive,inactive and 95.2 nM (active),–
c1ccc(C2CO2)cc1 (configuration not stated),inactive,inactive,inactive,–,inactive,inactive,inactive,inactive,inactive,–
COc1ccc(O)c(C(C)(C)C)c1,inactive,inactive,–,inactive,inactive,inactive,inactive,inactive,inactive,–
CCCCOCC1CO1 (configuration not stated),inactive and 19.5 µM (active),inactive and 38.9 µM (active),inactive and 43.6 µM (active),inactive and 24.5 µM (active),inactive,inactive,–,inactive,inactive and 43.6 µM (active),inactive
CC(C)(c1ccccc1)c1ccc(O)cc1,27.3 µM (active) and 24.5 µM (active),inactive,48.6 µM (active) and 24.5 µM (active),8.64 µM (active) and 49 µM (active),43.3 µM (active) and 24.5 µM (active),48.6 µM (active) and 34.7 µM (active),24.3 µM (active) and 43.6 µM (active),inactive,inactive and 43.6 µM (active),–
CCCCCCCCCc1ccc(O)cc1,inactive,inactive,39.3 µM (active) and 34.7 µM (active),inactive,7.84 µM (active) and 4.9 µM (active),6.99 µM (active) and 4.36 µM (active),inactive,inactive,inactive,–
CCCCCCCCCCCCCl,inactive and 19.5 µM (active),inactive and 19.5 µM (active),inactive and 12.3 µM (active),inactive and 19.5 µM (active),inactive,inactive,–,inactive,inactive and 12.3 µM (active),inactive
CCCCOC(=O)COC(=O)c1ccccc1C(=O)OCCCC,inactive,–,inactive,inactive,inactive,inactive,inactive,inactive,inactive,inactive

SMILES,Potency [1],Potency [2],Potency [3],Potency [4],Potency [5],Potency [6],Potency [7],Potency [8],Potency [9],Potency [10]
[Cl-].[Cl-].[Cl-].[Fe+3],inactive,inactive,inactive,inactive,inactive,inactive,inactive,inactive,inactive,–
O=[N+]([O-])/N=C1\NCCN1Cc1ccc(Cl)nc1,inactive,inactive,inactive,inactive,inactive,inactive,inactive,inactive,inactive,–
O=C1CCCO1,inactive,inactive,inactive,inactive,inactive,inactive,inactive,inactive,inactive,–
O=C1C(Cl)=C(Cl)C(=O)c2ccccc21,6.19 µM (active) and 6.17 µM (active),inactive,15.5 µM (active) and 4.9 µM (active),27.6 µM (active) and inactive,6.19 µM (active) and 9.77 µM (active),6.19 µM (active) and 7.76 µM (active),4.91 µM (active),–,15.5 µM (active) and 6.17 µM (active),21.9 µM (active) and 6.92 µM (active)
CN(C)c1nc(=O)n(C2CCCCC2)c(=O)n1C,inactive,inactive,inactive,inactive,inactive,inactive,inactive,inactive,inactive,–
N#Cc1cccnc1,inactive,inactive,inactive,inactive,inactive,inactive,inactive,inactive,inactive,–
Clc1cccc(C(Cl)(Cl)Cl)n1,inactive,–,54.5 µM (active),inactive,inactive,inactive,inactive,inactive,inactive,inactive
CC(C)(c1ccc(OCC2CO2)cc1)c1ccc(OCC2CO2)cc1 (configuration not stated),inactive,inactive,inactive,inactive,inactive,inactive,inactive,inactive,inactive,–
CCOP(=O)(OCC)OCC,inactive,inactive,inactive,inactive,inactive,inactive,inactive,inactive,inactive,–
CNC(=O)Oc1cccc2c1OC(C)(C)C2,inactive,inactive,inactive,inactive,inactive,inactive,inactive,inactive,inactive,–
N#CCCCCC#N,inactive,inactive,inactive,inactive,inactive,inactive,inactive,inactive,inactive,–
CNC(=S)S,inactive,inactive,inactive,inactive,inactive,inactive,inactive,inactive,inactive,–
ClC(Cl)(Cl)Br,inactive,inactive,inactive,inactive,inactive,inactive,inactive,inactive,inactive,–
Clc1cccc(Cl)c1,inactive,inactive,inactive,inactive,inactive,inactive,inactive,inactive,inactive,–
C=CC(=O)OCC(CC)(COC(=O)C=C)COC(=O)C=C,5.64 µM (active) and 11 µM (active),inactive,14.2 µM (active),inactive,4 µM (active) and 11 µM (active),28.3 µM (active) and 21.9 µM (active),inactive,inactive,inactive,–
CC(C)Nc1ccc(Nc2ccccc2)cc1,48.8 µM (active) and 49 µM (active),–,43.6 µM (active),inactive,17.3 µM (active) and 19.5 µM (active),15.4 µM (active) and 17.4 µM (active),54.9 µM (active),–,inactive and 49 µM (active),–
CCC(=O)Nc1ccc(Cl)c(Cl)c1,inactive,–,inactive,inactive,44.5 µM (active) and 43.6 µM (active),–,inactive,inactive,inactive,inactive
CCCCCCCCCC(CC)c1ccc(S(=O)(=O)O)cc1 (configuration not stated),–,inactive,54.9 µM (active) and 21.3 µM (active) and 38.9 µM (active),–,44.1 µM (active) and inactive,inactive,–,inactive,inactive and 34.7 µM (active),–
NN=C(N)N,inactive,–,inactive,inactive,inactive,inactive,inactive,inactive,inactive,inactive
Cc1cccc(N=Nc2ccc(N(C)C)cc2)c1,inactive,–,inactive,inactive,–,–,inactive,inactive,inactive,inactive
CCCCCCCC[N+](C)(CCCCCCCC)CCCCCCCC,17.3 µM (active) and 27.6 µM (active) and 11 µM (active),–,8.69 µM (active) and 19.5 µM (active) and 13.8 µM (active),24.5 µM (active) and 13.8 µM (active),548 nM (active) and 138 nM (active) and 2.19 µM (active),9.75 µM (active) and 21.9 µM (active) and 15.5 µM (active),24.5 µM (active) and 24.6 µM (active) and 15.5 µM (active),inactive,21.8 µM (active) and 39 µM (active) and 21.9 µM (active),15.5 µM (active) and 21.9 µM (active) and 13.8 µM (active)
